Assay [1] is described as follows: Cell Viability - Hek293 (AID 427;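 active means compounds whose dose-response curve shows a full or clear partial loss of cell viability, called from curve shape rather than a numeric limit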;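 further: potency means the concentration at half of the fitted maximal effect; cells exposed to compound for 40 hours at 37 °C before reading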). The following applies: qHTS. The essentials:
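HEK293 cells in complete medium were exposed to compound for 40 hr at 37 °C, then cellular ATP was read by CellTiter-Glo luminescence. Data were normalized to DMSO (basal) and 100 uM tamoxifen (100% inhibition), and AC50 came from Hill fits.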
Background: qHTS replaces the single test concentration by a dilution series.

Assay [2] deals with Mitogen-activated protein kinase 10 (Mus musculus) (UniProt Q61831). The assay can be described thus: JNK3 AlphaScreen Assay (AID 530; active means well fitted curve in either direction with a large enough effect, not every such curve was filed as active;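 further: kinase came from lysate of stimulated human HepG2 cells; signal reports phosphorylation of biotinylated GST-cJun 1-79 at Ser73 with 10 µM ATP; on the % scale 0 is the no-effect control and ±100 the full control effect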). The following applies: JNK3 lysate, c-Jun phosphorylation; series mostly up to 57.1 µM. The essentials:
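Inhibitors reduce antibody binding to phosphorylated biotin-cJun, lowering AlphaScreen luminescence. Lysates from HepG2 cells pre-activated by IL-1beta plus TNF-alpha supplied JNK3; compounds were titrated.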

Assay [3] in a line: Cell Viability - HUV-EC-C (AID 542). Further: on the % scale 0 is the no-effect control and ±100 the full control effect; nearly all actives have a fitted effect of over 35% in size. Particulars: HUV-EC-C endothelial cell viability, qHTS; series mostly up to 92.2 µM. In short, it runs like this: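 qHTS cytotoxicity: HUV-EC-C, 1000 cells/well, 5 hr settle, compound 40 hr 37 °C, CellTiter-Glo, luminescence. AC50 via Hill equation.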
Assay [4] is described as follows: MultiTox-Fluor Cytotoxicity Assay - LYMP1-003 - Dead Cells (AID 961).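 Further: 0% = DMSO and 100% = tetraoctylammonium bromide; nearly all actives have a fitted effect of over 70% in size.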 The following applies: LYMP1-003 lymphoblastoid cells, dead-cell protease fluorescence; series mostly up to 92.2 µM. The essentials:
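LYMP1-003 human lymphoblastoid cells (2500/well) exposed to compound 16 h at 37 C in complete medium; dead-cell protease read with bis-AAF-R110 fluorescence (Ex/Em 485/520) after 60 min at room temperature. Normalized to DMSO and 15 uM tetraoctylammonium bromide; AC50 from Hill fit.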

A short description of assay [5]: Cell Viability - LYMP1-003 - Assay at 24 hr (AID 963).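 Further: plate controls were DMSO only for no effect and tetraoctylammonium bromide positive control for full effect.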 The following applies: LYMP1-003 lymphoblastoid cell viability; series mostly up to 92.2 µM. In short, it runs like this: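 Cells seeded at 2500/well, 5 hr at 37 C; compounds added; 24 hr at 37 C; CellTiter-Glo added, 30 min room temperature; luminescence read. Decrease in ATP taken as cytotoxicity, AC50 from Hill modelling.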

Assay [6] in a line: Cell Viability - LYMP2-005 (AID 967).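 Further: plate controls were DMSO only for no effect and 92 µM tetraoctylammonium bromide control for full effect.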 Particulars: LYMP2-005 lymphoblastoid cell viability; series mostly up to 92.2 µM. The essentials:
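CellTiter-Glo luminescence (cellular ATP) read-out; LYMP2-005 lymphoblastoid cells, 2500/well, 5 h pre-incubation, then 24 h compound exposure at 37 C in complete medium. Tetraoctylammonium bromide positive control; AC50 by standard Hill fit.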

The nature of assay [7]: Cell Viability - LYMP2-013 (AID 970).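 Further: 0% = DMSO only and full inhibition = tetraoctylammonium bromide control; nearly all actives have a fitted effect of over 55% in size.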 Particulars: LYMP2-013 lymphoblastoid cells viability; series mostly up to 92.2 µM. In short, it runs like this:
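qHTS; 2500 lymphoblastoid cells/well; 5 hr 37 C settle; cpd 24 hr 37 C; CellTiter-Glo, 30 min RT; luminescence. AC50 = Hill fit.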

Assay [8] can be described thus: Cell Viability - LYMP2-015 (AID 971).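 Further: 0% = DMSO only and full effect = 92 µM tetraoctylammonium bromide; nearly all actives have a fitted effect of over 55% in size.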 The following applies: LYMP2-015 lymphoblastoid cell viability; series mostly up to 92.2 µM. The essentials:
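Luminescent ATP read-out (CellTiter-Glo) served as the viability measure after lymphoblastoid cells were exposed to compounds for 24 hours at 37 C. Concentration-response data were fitted with the Hill equation to give AC50.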

Assay [9] in a line: Cell Viability - LYMP2-017 (AID 972). Further: on the % scale 0 is the no-effect control and ±100 the full control effect; nearly all actives have a fitted effect of over 55% in size. Particulars: LYMP2-017 lymphoblastoid cell viability; series mostly up to 92.2 µM. The essentials:
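2500 cells/well, 5 h 37 C; cpd 24 h 37 C in complete medium; CellTiter-Glo, 30 min RT; luminescence (ATP). AC50 via Hill fit, qHTS.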

Assay [10] in a line: Cell Viability - LYMP2-019 (AID 973).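 Further: 0% = DMSO alone and full effect = 92 µM tetraoctylammonium bromide; nearly all actives have a fitted effect of over 55% in size.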 The following applies: LYMP2-019 lymphoblastoid cell line viability; series mostly up to 92.2 µM. In short, it runs like this: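 Luminescent ATP read-out (CellTiter-Glo, 30 min room temperature) served as the viability measure after 24 hr treatment of lymphoblastoid cells at 37 C. Concentration-response data were fitted to the Hill equation for AC50.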

A short description of assay [11]: Cell Viability - LYMP2-023 (AID 975). The following applies: LYMP2-023 lymphoblastoid cell viability; series mostly up to 92.2 µM. The essentials: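 2500 cells/well, 5 hr 37 C; cpd 24 hr 37 C; CellTiter-Glo, 30 min RT; luminescence. qHTS conc-response, Hill fit -> AC50. Pos ctrl tetraoctylammonium bromide.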
A short description of assay [12]: Cell Viability - LYMP2-007 (AID 979).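 Further: cells exposed to compound for 24 h before reading; 0% = DMSO only and the negative end = 92 µM tetraoctylammonium bromide; nearly all actives have a fitted effect of over 60% in size.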 The following applies: LYMP2-007 lymphoblastoid cell viability; series mostly up to 92.2 µM. The essentials:
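Luminescent ATP signal (CellTiter-Glo) serves as the viability read-out after 24 hr compound treatment of lymphoblastoid cells in complete medium at 37 C. Concentration-response data were fitted to the Hill equation to give AC50 values.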

Assay [13] is described as follows: Cell Viability - LYMP2-024 (AID 988).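 Further: plate controls were DMSO only for no effect and 92 µM tetraoctylammonium bromide for full effect; nearly all actives have a fitted effect of over 60% in size.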 The following applies: LYMP2-024 lymphoblastoid cell viability; series mostly up to 92.2 µM. The essentials: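 Steps: seed 2500 cells/well, 5 hr 37 C; add compound, 24 hr 37 C; add CellTiter-Glo, 30 min room temperature; read luminescence. AC50 derived by Hill modelling of concentration-dependent ATP loss.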
The target of assay [14] is Vitamin D3 receptor (Homo sapiens) (UniProt P11473). Put plainly: qHTS assay for small molecule agonists of vitamin D receptor signaling (AID 588543; calls by dose curve;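 further: 0% = DMSO basal and 100% = reference agonist control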). Particulars: HEK293T VDR-UAS-bla, beta-lactamase ratio, 16 h; series mostly up to 76.8 µM. The essentials: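 GeneBLAzer VDR-UAS-bla HEK293T cells in 2% charcoal-stripped FBS medium were dosed with compound titrations for 16 h at 37 °C; CCF4 β-lactamase readout (405 nm ex, 460/530 nm em). EC50 and efficacy from Hill fits, normalized to 50 nM calcitriol (100%) and DMSO (0%).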

The target of assay [15] is Thyroid hormone receptor beta (Homo sapiens) (UniProt P10828). The assay can be described thus: qHTS assay for small molecule agonists of thyroid hormone receptor beta signaling (AID 588545; calls by dose curve;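 further: 0% = DMSO only and 100% = 10 nM T3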). The following applies: TR-UAS-bla GripTite HEK 293, beta-lactamase ratio, agonist mode, 18 h; series mostly up to 76.7 µM. In short, it runs like this:
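Efficacy and EC50 values derive from Hill fits of qHTS titration data, normalized to 10 nM T3 and DMSO-only wells. HEK 293 reporter cells were stimulated for 18 hrs at 37 C, with beta-lactamase activity measured by CCF4 fluorescence.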

A short description of assay [16]: qHTS assay for small molecule antagonists of retinoid X receptor alpha signaling (AID 588546).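 Further: cells stimulated with 9-cis-retinoic acid as agonist; on the % scale 0 is the no-effect control and ±100 the full control effect.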 The following applies: HEK293T RXRa-UAS-bla, beta-lactamase ratio, antagonist mode; measured here: W530 green channel, cytotoxicity proxy. The essentials:
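Beta-lactamase reporter inhibition, read as CCF4 fluorescence ratio (ex 405, em 460/530 nm) after 2 h at RT. HEK293T UAS-bla cells, 2500/well, were stimulated with 9-cis-RA at 500 or 100 nM final alongside test compound for 18 h at 37 C.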

The nature of assay [17]: qHTS assay for small molecule activators of the p53 signaling pathway (AID 651743; active means well fitted activation curve with a large enough effect in the signal ratio, not every such curve was filed as active; the % refers to the signal ratio; further: % of control where 0% means no effect). Particulars: HCT-116 p53RE-bla, beta-lactamase FRET ratio, 16 h; activation: stronger effect = higher value. In short, it runs like this: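 Cell-based beta-lactamase reporter (p53 response elements, HCT-116 background). After a 5-hour preincubation, cells received compound for 16 hours at 37 C; substrate development ran 2 hours at room temperature.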

A short description of assay [18]: Cellular Toxicity (caspase-3) HepG2 (AID 654).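 Further: cells exposed to compound for 16 hours before reading.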 Particulars: HepG2 caspase-3 activation, luminescence, 0% = DMSO only, 100% = tamoxifen; series mostly up to 92.2 µM. The essentials: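 Cells plated 5 hr at 37 °C, compound added, incubated 16 hr at 37 °C. Caspase-Glo 3/7 reagent followed, 20 min at room temperature, then luminescence read. Activation scored as signal increase; AC50 from Hill fit.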

A short description of assay [19]: Cellular Toxicity (caspase-3) BJ (AID 658). Particulars: BJ fibroblasts, luminescence, normalized: DMSO 0%, staurosporine 100%; series mostly up to 91.7 µM. The essentials: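 Luminescent aminoluciferin-substrate cleavage reports caspase 3/7 activity in normal human BJ fibroblasts after 16 hr compound exposure at 37 °C. Normalized to DMSO (basal) and 10 uM staurosporine (100%); AC50 from Hill fit of concentration-response.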

Assay [20] is described as follows: MultiTox-Fluor Cytotoxicity Assay - LYMP1-002 - Live Cells (AID 955). Further: on the % scale 0 is the no-effect control and ±100 the full control effect. Particulars: LYMP1-002 lymphoblastoid live-cell protease fluorescence viability; series mostly up to 46.1 µM. In short, it runs like this:
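Read-out is live-cell protease activity (cell-permeant GF-AFC substrate, fluorescence Ex/Em=405/510), where a decrease indicates acute toxicity. Human lymphoblastoid cells were treated 16 hours at 37 C in a concentration series, and AC50 values came from standard Hill modelling.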

SMILES strings stand for the structures. Several values for one entry are separate records, joined by “and”; a condition that tells them apart may be missing. Equal values may be shown once. Inconclusive results are not listed. Activity calls are given as the source filed them. Unless noted, the call rests on the fitted dose curve; in most records, active means well fitted curve in the direction sought with a large enough effect; inconclusive means small, poorly fitted or top-dose-only effect, or another doubt; inactive means no such curve, though single readings can be large; an effect the other way counts as inactive or inconclusive. A value given as a limit tells only on which side of the number the result lay.

Chain of Thyroid hormone receptor beta (Homo sapiens) (P10828 whole entry, looked up): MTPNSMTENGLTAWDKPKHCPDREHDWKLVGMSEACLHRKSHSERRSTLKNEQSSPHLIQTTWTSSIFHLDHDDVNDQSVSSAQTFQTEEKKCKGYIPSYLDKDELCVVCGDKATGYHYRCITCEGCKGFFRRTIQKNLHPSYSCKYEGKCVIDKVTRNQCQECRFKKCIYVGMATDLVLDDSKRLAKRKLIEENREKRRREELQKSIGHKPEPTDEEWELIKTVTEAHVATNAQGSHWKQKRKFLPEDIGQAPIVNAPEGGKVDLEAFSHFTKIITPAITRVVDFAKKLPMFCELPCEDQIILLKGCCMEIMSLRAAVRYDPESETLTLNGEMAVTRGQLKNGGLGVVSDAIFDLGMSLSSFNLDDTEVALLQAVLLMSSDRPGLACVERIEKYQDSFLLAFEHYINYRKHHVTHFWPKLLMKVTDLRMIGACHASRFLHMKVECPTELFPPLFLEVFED
Chain of Vitamin D3 receptor (Homo sapiens) (P11473 whole entry, looked up): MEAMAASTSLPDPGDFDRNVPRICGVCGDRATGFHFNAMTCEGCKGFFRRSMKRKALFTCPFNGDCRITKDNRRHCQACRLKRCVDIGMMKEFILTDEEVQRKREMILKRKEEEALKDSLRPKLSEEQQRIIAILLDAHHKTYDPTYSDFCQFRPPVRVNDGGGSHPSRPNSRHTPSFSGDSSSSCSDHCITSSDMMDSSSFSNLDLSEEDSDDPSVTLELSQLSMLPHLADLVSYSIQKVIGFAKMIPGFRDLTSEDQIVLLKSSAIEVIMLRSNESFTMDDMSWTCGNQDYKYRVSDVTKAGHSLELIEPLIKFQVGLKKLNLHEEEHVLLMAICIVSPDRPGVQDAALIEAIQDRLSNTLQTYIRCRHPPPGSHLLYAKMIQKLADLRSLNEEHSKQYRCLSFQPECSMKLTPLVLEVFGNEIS

In the case of `O=C(O)c1cc(Cl)ccc1Cl`, the Potency in assay [1] was > 92 µM (inactive). For the same compound, the Potency entry in [2], in [3], in assay [4], in [6], in [7] and in assay [8] was “inactive” in each case. The Potency entry in [9], in assay [10], in assay [11], in assay [12], in [13] and in assay [15] was “inactive” each time. The call in assay [5] and in [14] was inactive. Moreover, the max response in assay [16] is -9.46%. Also, the activation in assay [17] is -4.12% (inactive).
For `Cc1ccc([N+](=O)[O-])cc1`, the Potency in assay [1] was > 92 µM (inactive). Moreover, the Potency result in [2], in [3], in assay [4], in [6], in [7] and in [8] was “inactive” throughout. In addition, the Potency result in assay [9], in assay [10], in assay [11], in assay [12], in assay [13] and in assay [15] was “inactive” each time. In addition, the result in assay [18], in [19], in assay [20], in assay [5] and in assay [14] was inactive. Moreover, the max response in assay [16] worked out at 1.21%. Also, the activation in assay [17] is -4.73% (inactive).
Take `Cc1cc(-c2cc(C)c(N)c(C)c2)cc(C)c1N`: the Potency in assay [1] was > 92 µM (inactive). For the same compound, the Potency entry in assay [3], in [4], in [6], in assay [7], in [8] and in assay [9] was “inactive” in each case. In addition, the Potency result in [10], in assay [12], in [13] and in assay [15] was “inactive” each time. Besides, the compound was called inactive in [18], in [19], in [20], in [5] and in assay [14]. Besides, the max response in [16] was -0.244%. Further, the activation in assay [17] was -3.17% (inactive).
As for `Nc1ccc(Cc2ccc(N)cc2)cc1`, the Potency in [1] was > 92 µM (inactive). Also, the Potency result in [2], in assay [3], in assay [6], in assay [7], in [8] and in assay [9] was “inactive” throughout. Moreover, the Potency entry in assay [10], in [11], in assay [12], in [13] and in assay [15] was “inactive” in each case. The compound was classed as inactive in assay [18], in assay [19], in [20], in assay [5] and in [14]. For the same compound, the max response in assay [16] was -3.16% and 6.7%. Moreover, the activation in assay [17] is -1.69% (inactive) and -2.54% (inactive).
Consider `CCN(N=O)C(N)=O`, for which the Potency in assay [1] is > 92 µM (inactive). Also, the Potency result in [2], in assay [3], in assay [4], in assay [6], in assay [7] and in [8] was “inactive” each time. The Potency result in [9], in [10], in assay [11], in assay [12], in [13] and in assay [15] was “inactive” throughout. In addition, the outcome in [18], in [19], in assay [20], in assay [5] and in assay [14] was inactive. The max response in assay [16] was -10.6%. The activation in assay [17] was 0.306% (inactive).

The values are drawn from PubChem BioAssay (NCATS).
